Compound activity from PubChem.
HCMV antiviral: blocks human cytomegalovirus replication; HFF cells, HCMV-luciferase reporter, 72 h; active compounds read low; activity change, negative = inhibition, % at 57.5 µM; 410,000 compounds, 4.5% hits; AID 1259415; in the data active means activity change below about -60%; inconclusive means no clear call, values can overlap the other calls; inactive means above about -39%
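Screen run at 2 compound doses on HFFs infected with reporter HCMV, MOI 1 PFU/cell. Luciferase activity from cell lysates at 72 h post infection gave inhibition relative to buffer-only and Salinomycin wells.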
HCV inh: blocks hepatitis C virus; Huh7.5.1 HCVcc-Cre infection, luciferase reporter, 44 h; Potency, µM (series often up to 41.8 µM), inactives show top-dose activity change, negative = inhibition, hits mostly inhibitors; 340,000 compounds, 3.4% hits; AID 651820; further: potency means the concentration at half of the fitted maximal effect
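Reporter virus HCVcc-Cre (~0.5 moi) infects cells exposed to compound; seeding density 1,000 cells/well with 4 h settling beforehand. Luminescence, 15 sec read, taken 44 h post-infection following a 15 min RT substrate incubation.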
AmpC inh detg: AmpC beta-lactamase inhibition with detergent present | AmpC hydrolysis of nitrocefin, absorbance 480 nm, 0.01% Triton | Potency, µM (series often up to 114 µM), inactives show at the highest dose activity change, negative = inhibition, actives largely listed as inhibitors | 370,000 compounds, 0.041% hits;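 further: potency means the concentration at half of the fitted maximal effect; 0% = no-compound wells and -100% = no-enzyme wells; nearly all actives have a fitted effect of over 25% in size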
Target sequence (P00811 whole entry, looked up): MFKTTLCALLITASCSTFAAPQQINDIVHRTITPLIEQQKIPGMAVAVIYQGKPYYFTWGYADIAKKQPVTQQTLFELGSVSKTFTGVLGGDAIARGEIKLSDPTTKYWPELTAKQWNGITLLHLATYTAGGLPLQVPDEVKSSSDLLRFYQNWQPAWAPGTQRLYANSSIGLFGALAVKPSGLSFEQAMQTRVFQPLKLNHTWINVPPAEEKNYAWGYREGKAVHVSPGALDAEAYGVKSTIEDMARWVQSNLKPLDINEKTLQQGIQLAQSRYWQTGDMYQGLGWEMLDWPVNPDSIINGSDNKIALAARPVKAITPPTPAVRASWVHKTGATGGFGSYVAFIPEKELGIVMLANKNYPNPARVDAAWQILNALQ
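20 mM phosphate pH 7.0 + 0.01% (detergent screen) or 0.0001% Triton X-100; 5.3 nM AmpC reagent; cpd preinc 15 min RT; nitrocefin (800 uM stock) to start; A480 q20 s × 4 min; Activity was normalised to no-enzyme and no-compound control wells.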
FMDV inh: antivirals against foot and mouth disease virus; Potency, µM (top dose mostly 57.9 µM), inactives show at the highest dose activity change, negative = inhibition, most hits filed as inhibitors; 410,000 compounds, 1.2% hits; FMDV antiviral cell-based qHTS; calls by dose curve; tested in HEK293T cells; further: read-out not given here; potency means the concentration at half of the fitted maximal effect; nearly all actives have a fitted effect of over 45% in size
AmpC inh no detg: blocks E. coli AmpC beta-lactamase in detergent-free assay; P00811; 330,000 compounds, 0.52% hits; AmpC nitrocefin hydrolysis, absorbance 480 nm, 0.0001% Triton; Potency, µM (titrated, usually from 57.1 µM), for the others: top-dose activity change, negative = inhibition, actives largely listed as inhibitors;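 further: potency means the concentration at half of the fitted maximal effect; plate controls were no compound for no effect and no enzyme for full effect; nearly all actives have a fitted effect of over 20% in size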
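AmpC (5.3 nM in the dispensed reagent) in 20 mM phosphate pH 7.0 with 0.01% (detergent screen) or 0.0001% Triton X-100 was preincubated with compounds for 15 min at room temperature. Nitrocefin was then added from an 800 uM solution, and hydrolysis was followed at 480 nm.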
Numbers without * were called inactive; ? = inconclusive; · = no result shown; [ ] = dose if it differs, or a comment. Rows were chosen to be rich in hits. Some 7.3% of all compounds tested hit in one or more screens of this group. Unless noted, the call rests on the fitted dose curve; in most records, active means well fitted curve in the direction sought with a large enough effect; inconclusive means small, poorly fitted or top-dose-only effect, or another doubt; inactive means no such curve, though single readings can be large; an effect the other way counts as inactive or inconclusive. Unless noted, on the % scale 0 is the no-effect control and ±100 the full control effect.

SMILES	HCMV antiviral	HCV inh	AmpC inh detg	FMDV inh	AmpC inh no detg
COc1ccc(CN2C(=O)C(n3ccc4ccccc43)c3cc(Cl)ccc32)cc1 (stereo not given)	-84*	·	·	·	·
COc1ccccc1CNCC(O)Cn1c2ccccc2c2ccccc21 (stereo not given)	-99*	11µM*	0%	?	26%
CCCNC(=O)N1CC2(CN(C(C)=O)C2)c2c(n(C)c3cc(OC)ccc23)[C@H]1CO	3	·	·	·	·
O=C(NC(=S)Nc1nc(-c2ccc(Br)cc2)cs1)c1ccco1	?	2%	4%	-11%	-19%
COc1ccccc1-c1nnc2sc(C3CCCCC3)nn12	?	-13%	-20%	?	-8%
CN1CCN(c2ccc(NC(=O)COc3ccccc3[N+](=O)[O-])cc2)CC1	3	4%	-3%	-4%	0%[2.29 µM]
Cc1nc2c(-c3ccccc3)c(C)nn2c(C)c1CCC(=O)NCc1ccco1	-98*	5%	?	-26%	84%
Cc1ccc(S(=O)(=O)C2(C(=O)Nc3cccc(F)c3)CC2)cc1	?	-8%	?	-5%	2.8µM*
CCCCCOc1ccc(NC(=O)Cn2c(-c3cncs3)nc3ccccc32)cc1	-64*	·	3%	-8%	·
Cc1cc(C)n(-c2nc3ccccc3nc2N2CCC(C)CC2)n1	-7	-4%	-2%	-20%	71%
S=C(NCc1ccco1)Nc1ccc(Cl)cc1Cl	-74*	-14%	-8%	42%	-30%
COC(=O)Cc1c(C)c2ccc(OCC(=O)N3CCC(C)CC3)c(C)c2oc1=O	-14	?	-8%	35µM*	73%
Cc1cc(OCC(=O)N2CCOCC2)c(C(C)C)cc1Cl	-26	7%	-8%	-19%	97%
O=C(/C=C\c1ccco1)Nc1nc(-c2ccc3ccccc3c2)cs1	-76*	?	-1%	?	-40%
COc1ccccc1CNC(=O)Cn1ncc2c(=O)oc3ccc(C)cc3c21	1	·	9%	-16%	·
O=C(c1cc(C(F)(F)F)cc(C(F)(F)F)c1)N1CCC[C@@]2(CCN(Cc3nccs3)C2)C1	·	·	·	-15%	·
COc1ccc(-c2noc3c2-c2nc(-c4c(F)cccc4F)sc2CC3)cc1	9	3.5µM*	-8%	?	-30%
CCOC(=O)c1c(C)n(-c2ccc(OC)cc2)c2ccc(O)c(CN(C)C)c12	?	?	0%	?	53%
CCn1c2ccccc2c2cc(/C=N/n3cn[nH]c3=S)ccc21	-31	11µM*	-13%	-3%	-37%
COc1ccccc1Nc1nn2c(=O)c3ccc(C(=O)NCCc4ccccc4)cc3nc2s1	-99*	·	21%	?	·
CCOC(=O)c1ccc(-n2c(CN(CC)CC)nc3ccc([N+](=O)[O-])cc3c2=O)cc1	11	-26%	-1%	3%	-50%
CCN(CC(=O)Nc1ccc2c(c1)OCCO2)S(=O)(=O)c1ccccc1	11	-4%	-6%	37%	-25%
CCC(=O)N1CCc2cc(Br)cc(S(=O)(=O)CCC(=O)NCc3ccc(Cl)cc3)c21	-26	·	8%	-4%	·
O=C(N/N=C\c1ccc([N+](=O)[O-])o1)C1COc2ccccc2O1 (stereo not given)	-84*	?	-5%	-6%	-34%
Cc1cc(Cl)ccc1OC(C)C(=O)Nc1ccccc1N1CCOCC1 (stereo not given)	-38	10µM*	1%	?	-1%
SMILES	HCMV antiviral	HCV inh	AmpC inh detg	FMDV inh	AmpC inh no detg
COc1ccc(-n2nc(C(=O)Nc3ccc(OC)c(OC)c3)c3c4ccccc4n(C)c3c2=O)cc1	-64*	?	-9%	-16%	-7%
CN(Cc1ccccc1)C(=O)c1nc(-c2ccc(Cl)cc2)n2c1CCCCC2	0	·	-5%	-2%	·
Cc1cccc(NC(=O)CSc2nc3ccccc3nc2N2CCCC2)c1	?	?	-13%	2%	-43%
O=C1c2ccc(O)c(O)c2C(=O)c2c(O)ccc(O)c21	·	·	·	22µM*	·
COCCNCCCCOc1c(Cl)cc(C)cc1Br	-5	11µM*	-1%	-29%	18%
CCOC(=O)C1(Cc2cccc(OC)c2)CCN(Cc2cccc(OC)c2OC)CC1	?	10µM*	4%	?	51%
CC(C)(C)c1ccc(C(=O)NCC(c2cccnc2)N2CCc3ccccc3C2)cc1 (stereo not given)	?	·	0%	?	·
O=C(OCCSCCOC(=O)C1CC=CCC1)C1CC=CCC1 (stereo not given)	0	24%	·	-6%	·
Cc1ccc2c(c1)cc1c(=O)n(Cc3cccc(Cl)c3)nc(C)n12	-8	·	16%	-10%	·
CCCCNS(=O)(=O)c1ccc2nc(-c3cccnc3)cc(C(=O)NCCC)c2c1	-66*	·	2%	85%	·
CCC[C@H]1[C@@H](NS(=O)(=O)c2ccc(NC(C)=O)cc2)CC[C@@]23CCCN2C(=O)CCC[C@@H]13	-8	·	·	·	·
CCOc1ccccc1Nc1nnc(SCC(=O)Nc2ccc3[nH]c(=O)[nH]c3c2)s1	7	-23%	-3%	-3%	18µM*
Cc1cc(C)nc(-n2ncc3c2CC(c2cccc(Cl)c2)CC3=O)n1 (stereo not given)	-89*	-10%	4%	-14%	135%
COC(=O)c1ccccc1-c1cc(C)cc2c1OC(CNC(=O)c1cc(C)on1)C2 (stereo not given)	·	·	·	-7%	·
CC(=O)Nc1ccc(C)cc1	-17	-14%	-6%	-25%	-7%
COCCNC(=O)CSc1nc2cc3c(cc2c(=O)n1CCCC(=O)NCCc1ccc(OC)c(OC)c1)OCO3	42	12%	-7%	0%	27%
NC(c1csc(NC(=O)Nc2cccc(Cl)c2)n1)c1ccccc1Cl (stereo not given)	-76*	·	·	-13%	·
O=C(NCC1Cc2cccc(-c3cccnc3)c2O1)c1ccc2cc[nH]c2c1 (stereo not given)	·	·	·	1%	·
COC1=C(Nc2ccc(OC)cc2)C(=O)c2ccccc2C1=O	6	3%	-8%	31%	-22%
O=C(Nc1c(Cl)ccc2nsnc12)c1ccc(Br)o1	-32	·	·	-11%	·
Cc1cc(OCC(=O)Nc2ccccc2N2CCOCC2)c(C(C)C)cc1Cl	-66*	?	-6%	?	-23%
Cc1ccc(-n2nnnc2SCC(=O)N2CCc3ccccc3C2)cc1	32	?	-9%	0%	-21%
O=C(CSCc1ccco1)N1CCc2ccccc21	·	1%	1%	42%	-20%
CCOC(=O)c1c(NC(=O)c2c(-c3ccccc3)noc2C)sc(C)c1-c1ccccc1	-102*	7.1µM*	-1%	?	-9%
CCN(CC)S(=O)(=O)c1ccc(N2CCCCC2)c(C(=O)Nc2ccccc2N2CCOCC2)c1	?	5.6µM*	-1%	-8%	0%
O=C(CN1CCN(Cc2ccc(F)cc2Cl)C1=O)NCCCN1CCOCC1	4	8%	?	0%	1%
CC(=O)N(C)CC#CCN1CCCC(CO)C1 (stereo not given)	-61*	·	·	-12%	·
O=C(/C=C/c1ccccc1Cl)c1ccc[nH]1	-62*	?	-5%	38%	-15%
CCOC(=O)Cc1csc(NC(=O)Nc2cccc(Cl)c2)n1	-60*	?	-2%	?	20µM*
